# Screening data: PubChem BioAssay, several laboratories
# Gli-Sufu block: antagonists of Gli-Sufu signaling | Sufu-KO-LIGHT fibroblasts, Gli luciferase reporter luminescence | inhibition, % at 5 µM | actives 0.74% (n = 340,000) | AID 588413;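 active = inhibition above about 55%, limit read from the data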;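 note: 0% = DMSO-treated cells and 100% = wells with medium but no cells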
# 697 NFkB inh: lowers PMA/ionomycin-induced NF-kB signal in 697 B cells. 697 B-cell NF-kB luciferase reporter, 16 h. inhibition, % at 4 µM. actives 0.33% (n = 330,000); in the data active = inhibition above about 35%
# Beta apoptosis: blocks beta cell apoptosis; protection from apoptosis, % (no concentration beside the values); actives 0.8% (n = 300,000); INS-1E cytokine-induced death, ATP luminescence, 48 h; percent of positive-control rescue, neutral wells zero;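 active = Every replicate reaches about 75%, or at least half do and their mean reaches it too, limit read from the data; inconclusive = At least half of replicates reach the limit but their mean does not; inactive = Under half of replicates reach the limit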;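 note: 0% = cytokine-treated negative control wells and 100% = positive control rescue; higher means more ATP so stronger rescue from cytokine killing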
# Jurkat NFkB inh: inhibitors of the PMA/ionomycin-induced NF-kB reporter in Jurkat cells; actives 0.53% (n = 330,000); AID 435003; PMA/ionomycin-induced NF-kB luciferase reporter, luminescence; inhibition, % at 4 µM; in the data active = inhibition above about 50%
# CSC inhib: cancer stem cell inhibition | cancer stem cell-like cells viability, luminescence | AID 2717 | actives 1.1% (n = 300,000) | inhibition, % at 7.5 µM; in the data active = inhibition above about 75%; inconclusive = no clear call, values can overlap the other calls; tested in HMLE shEcad cells
# Mdm2-MdmX inh: inhibitors of human Mdm2/MdmX interaction. O15151+Q00987. SaOS-2 split-luciferase Mdm2/MdmX complementation, luminescence. inhibition, % at 8 µM. actives 3% (n = 330,000);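 active = inhibition of at least 50% at 8 µM in the primary screen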
# Target sequence (O15151 whole entry, looked up): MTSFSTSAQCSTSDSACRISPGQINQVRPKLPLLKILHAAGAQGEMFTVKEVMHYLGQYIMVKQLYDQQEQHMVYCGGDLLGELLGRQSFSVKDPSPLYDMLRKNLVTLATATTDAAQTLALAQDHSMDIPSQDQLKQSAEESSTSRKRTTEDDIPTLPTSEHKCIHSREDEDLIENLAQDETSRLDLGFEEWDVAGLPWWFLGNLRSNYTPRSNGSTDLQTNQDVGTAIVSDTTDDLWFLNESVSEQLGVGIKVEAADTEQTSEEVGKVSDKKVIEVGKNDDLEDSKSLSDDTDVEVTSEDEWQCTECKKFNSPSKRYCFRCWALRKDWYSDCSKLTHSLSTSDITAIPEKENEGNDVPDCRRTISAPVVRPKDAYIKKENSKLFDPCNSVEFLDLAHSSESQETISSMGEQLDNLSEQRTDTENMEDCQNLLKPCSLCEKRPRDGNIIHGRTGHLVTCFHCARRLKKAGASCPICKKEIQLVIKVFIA
# Target sequence (Q00987 whole entry, looked up): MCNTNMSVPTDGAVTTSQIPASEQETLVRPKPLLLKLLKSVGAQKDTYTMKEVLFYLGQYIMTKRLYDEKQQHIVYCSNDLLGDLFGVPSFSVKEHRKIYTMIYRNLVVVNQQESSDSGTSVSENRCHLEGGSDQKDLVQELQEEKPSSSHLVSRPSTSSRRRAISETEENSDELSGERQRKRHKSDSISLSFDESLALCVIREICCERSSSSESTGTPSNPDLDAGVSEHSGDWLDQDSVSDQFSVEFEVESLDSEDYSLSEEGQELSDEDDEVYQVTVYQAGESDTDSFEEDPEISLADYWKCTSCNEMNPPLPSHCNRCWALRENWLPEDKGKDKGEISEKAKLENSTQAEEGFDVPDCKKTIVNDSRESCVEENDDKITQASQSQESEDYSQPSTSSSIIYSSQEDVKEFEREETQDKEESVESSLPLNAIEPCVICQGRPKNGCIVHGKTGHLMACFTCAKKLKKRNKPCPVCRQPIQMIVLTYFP
# Mdm2 MdmX conf: human Mdm2/MdmX binding inhibition, confirmed. shares compounds with Mdm2-MdmX inh. luminescent assay. inhibition, % at 8 µM. actives 55% (n = 10,000); in the data active = inhibition above about 40%
# Full FLuc ctr: counter-screen for Mdm2/MdmX inhibitors: full-length luciferase | actives 77% (n = 6,200) | inhibition, % at 8 µM | shares compounds with Mdm2-MdmX inh | SaOS-2 full-length luciferase counterscreen, luminescence | AID 504607;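 active = mean inhibition at 8 µM reaching about 37%, which flags the compound as non-specific, limit read from the data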;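 note: p53-null SaOS-2 cells with luciferase driven by a doxycycline-inducible promoter; compound on cells about two nights before reading with doxycycline added after day one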
# Starred values were filed as active, the others as inactive; ? = inconclusive; nt = no result shown. An excerpt weighted towards active compounds, which were near 4.5% of everything screened.
SMILES,Gli-Sufu block,697 NFkB inh,Beta apoptosis,Jurkat NFkB inh,CSC inhib,Mdm2-MdmX inh,Mdm2 MdmX conf,Full FLuc ctr
CCCCCCCSc1cc(OC)c(CCN(C)C)cc1OC,11,-5,-2,11,34,74*,29,nt
C=Cc1cc(OC)c2c(c1)c(=O)oc1c2cc(OC)c2c(O)ccc(C3OC(C)C(O)C(C)(O)C3O)c21 (stereo not drawn),2,nt,nt,nt,nt,nt,nt,nt
COCCO[C@H]1CC[C@@]2(C)C(=CCC3C2CC[C@@]2(C)C3CC[C@]2(C)O)C1 (stereo partly drawn),-3,-13,-1,-20,35,1,nt,nt
CC1=C(C)CC2(C(=O)NC(=S)NC2=O)C(C)C1 (stereo not drawn),-25,nt,nt,nt,nt,nt,nt,nt
Oc1ccccc1-[n+]1c(-c2ccccc2)cc(-c2ccccc2)cc1-c1ccccc1,24,-15,42,20,16,42,nt,nt
COC(=O)C1=C(c2cc3ccccc3s2)C[C@@H]2CC[C@H]1N2C(=O)N1CCC(O)CC1,3,1,1,-1,10,4,nt,nt
CCCCn1c(=O)c(C(=O)NCc2ccncc2)c(O)c2ccccc21,13,1,-8,5,16,51*,20,nt
CC1c2ccccc2-n2nncc2CN1C (stereo not drawn),6,nt,nt,nt,nt,nt,nt,nt
CCOC(=O)C1(c2ccccc2)CCN(CCC(=O)Nc2cccc(Br)c2)CC1,37,-29,nt,-13,nt,54*,39,77*
CCCCn1c(O)c(C(CC)=NCc2ccc3c(c2)OCO3)c(=O)[nH]c1=O,12,-10,6,9,nt,-19,nt,nt
O=C1NC(=O)N(Cc2ccccc2)C(=O)/C1=C\C=C\c1ccco1,-2,2,6,5,?,66*,13,nt
CCCOC(=O)c1ccc(-[n+]2c(-c3ccccc3)cc(-c3ccccc3)cc2-c2ccccc2)cc1,49,-43,123*,16,2,89*,87*,18
Cc1ccccc1[N+](=O)[O-],14,9,5,10,-13,-12,nt,nt
CCOP(=O)(NC(C)C)Oc1ccc(SC)c(C)c1 (stereo not drawn),-3,nt,nt,nt,nt,nt,nt,nt
O=C(c1ccco1)c1cn(Cc2ccc(Cl)cc2)c2ccccc12,-3,8,-9,23,-19,51*,34,68*
CCn1nc(-c2ccccc2)nc2c(=O)n(C)c(=O)nc1-2,-12,-101,108*,16,-6,74*,73*,23
COC(=O)C1C2c3ccccc3C(c3ccccc32)C1C(=O)OC (stereo not drawn),0,13,-8,-1,-5,24,nt,nt
COC(=O)C1=C(C)NC(=S)NC1c1ccc(N(CCCl)CCCl)cc1Cl (stereo not drawn),24,nt,nt,nt,nt,nt,nt,nt
COC(=O)C1=C(c2ccc(-c3ccccc3)c(F)c2)C[C@@H]2CC[C@H]1N2C(=O)NCC1CC1,25,-26,51,3,21,27,nt,nt
COc1cc2c(cc1OC)C13CCN4C=C5CCOC6CC(=O)N2C1C6C5CC43 (stereo not drawn),14,nt,nt,nt,nt,nt,nt,nt
CCCCCn1c(=O)c(C(=O)Nc2cc(C)ccn2)c(O)c2ccccc21,-18,-37,-3,9,30,10,nt,nt
C=C1C(C)C2C(Cc3ccccc3)NC(=O)C23C(OC(C)=O)C=CC(C)(O)CC(C)CC=CC3C1O (stereo not drawn),30,nt,nt,nt,nt,nt,nt,nt
Cc1ccc2c(c1)C1CN(C)CCC1N2C(=O)c1cccnc1Cl (stereo not drawn),4,6,-1,6,-10,12,nt,nt
Clc1ccccc1CNC1CN2CCC1CC2 (stereo not drawn),6,-25,-2,2,1,17,nt,nt
O=C1/C(=C\c2ccccc2)C2OCC=C3CN4CCC56c7ccccc7N1C5C2C3CC46 (stereo not drawn),10,-12,-5,19,22,71*,51*,70*
SMILES,Gli-Sufu block,697 NFkB inh,Beta apoptosis,Jurkat NFkB inh,CSC inhib,Mdm2-MdmX inh,Mdm2 MdmX conf,Full FLuc ctr
Clc1ccc(C(c2ccc(Cl)cc2)n2cc[n+](CC(OCc3ccc(Cl)cc3Cl)c3ccc(Cl)cc3Cl)c2)cc1 (stereo not drawn),26,19,121*,17,107*,100*,70*,29
O=C(Nc1cccc(C(F)(F)F)c1)OC1CN2CCC1CC2 (stereo not drawn),3,12,nt,-2,nt,3,nt,nt
COC(=O)c1cn(C(=O)c2cccc3ccccc23)c2ccccc12,1,-49,32,7,62,64*,56*,53*
COc1cc2c(cc1OC)CN(c1ccc([N+](=O)[O-])c(C(F)(F)F)c1)CC2,26,7,-4,9,0,59*,-2,nt
COc1ccccc1OCCCn1cc(C(=O)c2ccco2)c2ccccc21,7,-56,2,-12,10,16,nt,nt
COC(=O)C1=C(c2ccc(Cl)c(C(F)(F)F)c2)C[C@@H]2CC[C@H]1N2C(=O)NC1CCCCC1,23,2,4,-13,28,34,nt,nt
O=C1NC(=O)C(=Cc2cn(CCOc3ccc4c(c3)OCO4)c3ccccc23)C(=O)N1,10,-61,3,-1,37,59*,24,nt
CC1CCC(C(C)C)C(OC(=O)Cn2c(COc3ccccc3)[n+](C)c3ccccc32)C1 (stereo not drawn),34,-25,106*,24,98*,98*,96*,54*
C#CCOc1cc(C2C3=C(COC3=O)Nc3cc4c(cc32)OCO4)ccc1OC (stereo not drawn),-12,-9,3,39,60,59*,58*,80*
CN1CC=C(/C=C/c2ccc(-c3ccccc3)cc2)CC1,53,-104,71,-91,63,-13,nt,nt
CNCC(O)c1cc(OCc2ccccc2)c(OCc2ccccc2)cc1F (stereo not drawn),23,14,6,10,-21,82*,8,nt
C=CCn1c(O)c(C(CC)=NCc2ccc3c(c2)OCO3)c(=O)[nH]c1=O,-7,32,-9,-6,5,55*,5,nt
Cc1ccc(S(=O)(=O)c2nc(-c3ccccc3Cl)oc2N(C)C2CCN(C)CC2)cc1,19,-12,7,-13,41,72*,8,nt
Cc1cc([N+](=O)[O-])c2ccccc2[n+]1[O-],17,13,115*,25,32,99*,100*,51*
[O-]c1ccccc1-[n+]1c(-c2ccccc2)cc(-c2ccccc2)cc1-c1ccccc1,16,-42,95*,13,38,90*,71*,22
Cc1ccc(C(=O)N[C@@H](C)CN2C3=NC[C@H](Cc4ccccc4)N3C[C@H]2Cc2ccc(O)cc2)cc1Br,11,23,1,16,30,98*,58*,57*
COC[C@H]1OC(=O)c2coc3c2[C@@]1(C)C1=C(C3=O)[C@@H]2CCC(=O)[C@@]2(C)C[C@H]1OC(C)=O,33,nt,nt,nt,nt,nt,nt,nt
Cc1ccc(-c2nc(N(C)C3CCN(C)CC3)c3ccccc3n2)cc1,-8,19,17,-2,21,40,nt,nt
